ST2 inh = inhibitors of human ST2 (IL1RL1) binding to IL-33, primary screen, biochemical, AlphaLISA; Interleukin-1 receptor-like 1 (Homo sapiens), Q01638; AlphaLISA ST2-Fc/biotin-IL-33 interaction, 1 h; inhibition, % for hits at 17 µM; 78,000 compounds, 2.3% hits; AID 1259354, 2018; in the data active means inhibition above about 30%
Target sequence (Q01638 whole entry, looked up): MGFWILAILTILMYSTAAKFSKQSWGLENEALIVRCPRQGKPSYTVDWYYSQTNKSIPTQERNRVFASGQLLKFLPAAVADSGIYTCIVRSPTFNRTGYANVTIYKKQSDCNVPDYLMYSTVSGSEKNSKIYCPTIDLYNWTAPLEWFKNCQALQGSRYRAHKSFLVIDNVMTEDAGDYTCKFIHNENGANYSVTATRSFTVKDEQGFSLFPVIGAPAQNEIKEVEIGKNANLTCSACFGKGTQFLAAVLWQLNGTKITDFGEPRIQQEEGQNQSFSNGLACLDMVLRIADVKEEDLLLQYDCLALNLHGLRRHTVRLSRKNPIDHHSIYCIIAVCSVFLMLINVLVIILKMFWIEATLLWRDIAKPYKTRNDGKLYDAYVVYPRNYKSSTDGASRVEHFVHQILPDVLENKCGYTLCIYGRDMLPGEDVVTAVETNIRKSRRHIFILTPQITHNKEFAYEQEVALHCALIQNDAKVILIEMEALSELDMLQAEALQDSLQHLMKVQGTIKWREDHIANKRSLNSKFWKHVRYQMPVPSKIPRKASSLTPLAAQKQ
* marks the source's active call; other numbers are inactive results; i = inactive. Only a selection was taken, and hits are over-represented in it overall.

SMILES	ST2 inh
Cc1cc(Cl)ccc1Nc1ncnc2ccccc12	i
COc1ccc2oc(=Nc3ccc(F)cc3)c(C(=O)Nc3ccccc3)cc2c1	i
CCCCC(=O)N1C2=C(C(=O)c3ccccc32)C(c2ccccc2)c2c1n(C)c(=O)n(C)c2=O (configuration not stated)	i
O=C(NC1CCCN(Cc2ccccc2F)C1)C1=CCCC1 (configuration not stated)	i
CCOc1ccc(-c2cc3cc(OC)c(OC)cc3c(CC)n2)cc1	i
CCOc1nc2c(c(=O)n(C)c(=O)n2C)n1Cc1ccccc1Cl	30.0%*
CN(C(=O)Cc1ccccc1)c1ccccc1	36.0%*
Cn1c2c(c(=O)[nH]c1=O)C(c1ccc([N+](=O)[O-])o1)C1=C(N2)c2ccccc2C1=O (configuration not stated)	i
COc1cccc(OCc2cc(C(=O)N3CCc4sccc4C3)n[nH]2)c1	i
COCCn1c(CNC(=O)CC(C)C)nc2cccnc21	i
O=C(NCc1ccco1)c1cc2cc3ccc(Cl)cc3nc2o1	34.0%*
O=C1C(=Cc2ccc(Br)o2)C(=O)c2ccccc21	52.0%*
COC(=O)c1c(NC(=O)COc2ccc(Cl)cc2C)sc(C)c1C	i
COc1ccc(C(O)=C2C(=O)C(=O)N(CCCN(C)C)C2c2cccs2)c(C)c1 (configuration not stated)	i
CN(C(=O)c1ccco1)C(Cc1ccccc1Cl)C1CCN(Cc2cccc3ncccc23)CC1 (configuration not stated)	i
CC1(C)OC(=O)C(=CNc2cccc(C(=O)O)c2)C(=O)O1	33.0%*
Nc1nn(-c2ccccc2)nc1C(=O)O	i
O=C(COc1ccc(CN2CCC3(CCOCC3)CC2)cc1)N1CCCC1	i
Brc1ccc(-c2cn3ccccc3n2)s1	i
Cc1cc2c(cc1[N+](=O)[O-])-c1ncccc1C2=Nc1ccccc1	32.0%*
Fc1ccccc1OCCCn1ccnc1	i
CC(O)=Cc1nc2ccccc2nc1C=C(C)O	38.0%*
COc1cccc(/C=C2\SC(N3CCN(C)CC3)=NC2=O)c1OC	i
CCOc1ccc(S(=O)(=O)NCc2nc3cccnc3n2Cc2ccc(C)cc2)cc1	i
O=[N+]([O-])c1ccc(CSc2nnc3c(n2)[nH]c2ccccc23)cc1	i
SMILES	ST2 inh
CCC(C)n1c(=N)c(C#N)cc2c(=O)n3ccccc3nc21 (configuration not stated)	39.0%*
Cc1ccccc1NCCNc1ccccc1C	34.0%*
O=C(CN1C(=O)C2CCCCN2C(=O)c2ccccc21)N1CCN(Cc2ccccc2)CC1 (configuration not stated)	i
COc1ccc(/C=C(\C#N)c2nc(-c3ccc(C)cc3)cs2)cc1	60.0%*
Cc1ccc([C@@H]2Nc3ccc(C(=O)O)cc3[C@@H]3C=CC[C@@H]32)cc1	34.0%*
O=C1NC(=Nc2ccccc2Cl)SC1(CO)CO	i
COc1ccccc1/C=C1\N=C(c2cccc(I)c2)OC1=O	i
CC1=C(C(N)=O)C(c2cccc(F)c2)n2nc(SCc3ccccc3F)nc2N1 (configuration not stated)	i
COc1ccc(S(=O)(=O)N=C2C(C)=CC(=O)C=C2C)cc1	i
CCOC(=O)c1sc(=NC(=O)c2ccc(OCC)cc2)n(C)c1C	i
O=C(CC[C@@H]1CNC(=O)[C@@H]2C[C@H](NC(=O)c3ccc(F)c(Cl)c3)CN12)NCc1ccccc1	i
CC(=O)c1ccc(NC(=O)c2cc(-c3ccc4c(c3)OCO4)on2)cc1	31.0%*
CCCCN(CC)c1nnnc2c1sc1nc(N3CCOCC3)c3c(c12)CC(C)(C)OC3	i
CCCCOc1ccc(C2C(C#N)=C(N)Oc3n[nH]c(C)c32)cc1 (configuration not stated)	i
COc1ccc(CN2C[C@H](O)C[C@H]2c2nc(-c3ccc(F)cc3)no2)c(OC)c1OC	47.0%*
Nc1nnc(/C=C/c2cccc([N+](=O)[O-])c2)s1	i
CCOC(=O)C1CCN(C(=O)C2c3ccccc3Oc3ccccc32)CC1	i
COc1ccc(-c2nnc(-c3ccc(OC)cc3)o2)cc1	i
CCCC1COCCN1Cc1cc(C)[nH]n1 (configuration not stated)	i
Cn1c(=O)c2nc(-c3ccccc3)oc2c2ccccc21	i
O=C1COc2ccccc2C(=O)N1	i
O=c1[nH]nc(C[N+](=O)[O-])c2ccccc12	30.0%*
CN(C(=O)c1cc(-c2cccc(Cl)c2)on1)c1ccccc1	i
COc1cccc(CC2CN(C(=O)Cc3c[nH]c(=O)n(C)c3=O)CCO2)c1 (configuration not stated)	i
Cc1ccc(C)c(OCC(=O)Nc2cc(Cl)ccc2C)c1	i
SMILES	ST2 inh
Cc1cc(NC(=O)c2cc(-c3ccc4c(c3)OCO4)on2)no1	i
O=S(=O)(c1cc(F)ccc1F)N1CCN(c2cc(-c3ccc(F)cc3)ncn2)CC1	i
Cc1ccn2cc(-c3ccc(I)cc3)nc2c1	i
Cn1cc(S(=O)(=O)CC(=O)N2CCCCCC2)c2ccccc21	i
CC(CCO)Nc1nc2c(c(=O)n(C)c(=O)n2C)n1Cc1ccccc1F (configuration not stated)	i
O=C(Nc1ccc(Cl)cc1[N+](=O)[O-])c1cnc2n(c1=O)CCS2	i
NC(=O)c1ccnc(-c2ccc(F)cc2Cl)c1	i
Cn1cc(CN2CCCC(C(=O)N3CCOCC3)C2)c(-c2cccc(Cl)c2)n1 (configuration not stated)	i
CN1CCN2CCN(Cc3ccc(O)c(Cl)c3)CC2C1 (configuration not stated)	i
COc1ccc(CNC(=O)c2cc3cc4ccc(OC)cc4nc3s2)c(OC)c1	i
COC(=O)CCCNC(=O)Cn1cnc2sc(C)c(C)c2c1=O	i
COc1ccc2cc3cc(C(=O)NCc4ccc(F)cc4)sc3nc2c1	31.0%*
CCC(CC)C(=O)Nc1ccc(Nc2nc(C)cc(Nc3ccccc3)n2)cc1	i
COc1ccc(C2C(C#N)=C(N)N(c3ccccc3C#N)C3=C2C(=O)CC(C)(C)C3)cc1O (configuration not stated)	i
CCC(C(=O)Nc1cccc(C)n1)c1ccccc1 (configuration not stated)	i
Cc1ccc(N=Cc2ccc(Br)c([N+](=O)[O-])c2)c(O)c1	i
O=C(O)COc1ccc(Br)cc1C1C2=C(CCCC2=O)OC2=C1C(=O)CCC2	i
Cc1ccc(C2(O)CCN(c3nc(-c4cccc(C)c4)ccc3C(=O)O)CC2)nc1	i
COc1cc(C)c2c(OC)c(C)c(=O)oc2c1OC	i
O=C(NCc1ccccc1CN1CCCC1=O)c1sccc1Cl	i
COc1ccc2nc3oc(C(=O)NCc4cccs4)cc3cc2c1	35.0%*
CCOc1ccccc1NS(=O)(=O)c1cc(C)ccc1OC	i
CN(C)CCNc1cc(-c2ccc(Cl)cc2F)c2cc[nH]c2n1	30.0%*
Cc1ccc(Nc2cc(C)nc(Nc3ccc(NC(=O)CC(C)(C)C)cc3)n2)cc1	i
Cc1ccc(-n2nc3c(c2NC(=O)c2cccs2)CS(=O)C3)cc1 (configuration not stated)	i
COc1ccc(N(C(C)C(=O)N2CCN(c3ccc(F)cc3)CC2)S(C)(=O)=O)cc1 (configuration not stated)	i
Cc1c(-c2nc3ccccc3c(=O)o2)cccc1[N+](=O)[O-]	30.0%*
CCOc1ccc2nc(N3CCCC3)sc2c1	i
Cc1ccc(NC(=O)c2cnc3scc(C)n3c2=O)cc1C	i
CC(=O)Nc1ccc2cccc(O)c2n1	i

Screening results as filed in PubChem.
